Consider 64 molecules from PubChem BioAssay AID504332 (National Center for Advancing Translational Sciences (NCATS), 2011).

The campaign covered roughly 350,000 compounds. About 31,000 (8.9%) were called active. About 15% were inconclusive and are not listed. The entries come from a sample that favours actives as a whole. Where a call stands in place of a potency, no number is given. Unmarked numbers belong to inactive results. The call rests on the fitted dose curve; in most records, active means well fitted inhibition curve with a large enough effect; inconclusive means small, poorly fitted or top-dose-only effect; inactive means no such curve, though single readings can be large or run the other way.
Potency means the concentration at half of the fitted maximal effect.

The target in the test is Histone-lysine N-methyltransferase EHMT2 (Homo sapiens) (UniProt Q96KQ7). Kind of test: qHTS Assay for Inhibitors of Histone Lysine Methyltransferase G9a. Further: nearly all actives have a fitted effect of over 75% in size. The settings on record: G9a H3K9 monomethylation, AlphaScreen, 2 h; series mostly up to 59 µM. Put shortly: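 Step 1: enzyme (final 20 nM) with compound, 15 min RT. Step 2: substrate peptide 500 nM and SAM 20 uM, 2 h RT. Step 3: anti-H3K9me1 antibody and AlphaScreen beads, 10 min, then plate read.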
Chain of Histone-lysine N-methyltransferase EHMT2 (Homo sapiens) (Q96KQ7 913-1193 limits assumed): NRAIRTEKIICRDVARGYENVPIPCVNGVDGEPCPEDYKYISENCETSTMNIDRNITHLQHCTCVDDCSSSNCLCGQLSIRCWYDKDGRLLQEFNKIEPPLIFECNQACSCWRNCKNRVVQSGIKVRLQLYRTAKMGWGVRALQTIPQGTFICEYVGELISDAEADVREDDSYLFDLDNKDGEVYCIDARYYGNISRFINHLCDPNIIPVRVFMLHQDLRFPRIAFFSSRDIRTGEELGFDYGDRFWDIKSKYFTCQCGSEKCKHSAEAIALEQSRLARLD
(qHTS replaces the single test concentration by a dilution series.)
`CCOc1ccc(-n2c(C)nc3c(cnn3-c3ccc(C)cc3)c2=O)cc1`: the Potency result was “inactive”.

`Cn1c(=O)[nH]c(=O)c2c1nc(Br)n2CCCCSc1nc2ccccc2o1`: the Potency entry was “inactive”. In the case of `O=C(CCN1CCN(C/C=C/c2ccccc2)CC1)Nc1cccc(F)c1`, the Potency entry is “inactive”. Still for that read-out and setting: the same measure for `Cc1csc(=NC(=O)c2ccccc2)n1CCO`: “inactive”; for `CCC(CC)c1nnc(NC(=O)/C=C/c2ccco2)s1`: “inactive”.

Take `COc1cc(C=O)c(Br)cc1OCC(=O)NCc1ccccc1`: the activity, negative = inhibition is -3.38% [at 102 µM]. For `CC(C)NC(=O)NC(=O)CSc1nnc(-c2ccccc2F)n1N`, the Potency result was “inactive”.

As to `O=C(COC(=O)CCc1nc2ccccc2c(=O)[nH]1)Nc1ccc(N2CCOCC2)cc1`, the Potency was 50.1 µM (active). `COc1ccc(-c2ocnc2C(=O)Nc2ccc3c(c2)CCC3)cc1`: the Potency result is “inactive”. With `CC(C)c1ccc(NC(=O)Cn2nnc(C(=O)NCCc3ccccc3)c2N)cc1`, the Potency entry is “inactive”. With `O=S(=O)(c1ccc(-c2ccno2)s1)N1CCCCC1`, the activity, negative = inhibition was 100% [at 102 µM]. As for `O=C(NCc1ccc2c(c1)OCO2)c1c(O)nc2sccn2c1=O`, the activity, negative = inhibition is -48.6% [at 102 µM]. With `Cc1oc(-c2ccccc2F)nc1CS(=O)CC(=O)NCCN1CCCCC1C` (centres undefined), the activity, negative = inhibition was -25.9% [at 102 µM]. For the molecule `CCc1cc(-c2nnc(SCC(=O)NC3CC3)n2C)cs1`, the Potency result is “inactive”.

In the case of `CCCOc1ccc(N/C=C/C(=O)C(C)(C)C)cc1`, the Potency result was “inactive”. Regarding `Cc1ccccc1-n1nc(C)c2c1N=C1C(Cl)=CC(Cl)=CN1C2c1ccc(C(=O)O)cc1` (centres undefined), the Potency was 25.1 µM (active).

As to `Cc1ccc(-c2onc(C)c2C)cc1S(=O)(=O)Nc1ccccn1`, the Potency result is “inactive”.

With `Cc1ccc(C(c2sc3nc(C)nn3c2O)N2CCN(c3ccccc3)CC2)cc1` (centres undefined), the activity, negative = inhibition is 15.6% [at 12.7 µM].

For `Cc1ccc(Nc2nc(N)nc(CN3CCN(Cc4ccccc4)CC3)n2)cc1Cl`, the Potency is 50.1 µM (active).

`CCCn1c(SCC(=O)c2ccc3c(c2)OCCO3)nnc1C(C)C`: the Potency is 44.7 µM (active). On to `CC1CCN(S(=O)(=O)c2ccc3c(c2)N(CC(=O)NCc2ccccc2Cl)C(=O)CO3)CC1`, for which the Potency entry was “inactive”. Consider `O=C1NC(c2ccccc2)Oc2ccccc21` (centres undefined), for which the activity, negative = inhibition was 23.8% [at 102 µM]. Consider `COc1ccccc1C(=O)Nn1cnnc1`, for which the Potency result is “inactive”.

Consider `C#CCOc1ccc(C2CC(=O)Nc3c2c(C)nn3-c2nc(C)cc(C)n2)cc1` (centres undefined), for which the Potency result was “inactive”. `CCN(CC)c1ccc(C(=O)NNC(=O)CCc2nc3ccccc3c(=O)[nH]2)cc1`: the Potency result is “inactive”. For `CC(C)c1nc(SCC(=O)Nc2cccc(C(=O)O)c2)c2c3c(sc2n1)CCCC3`, the Potency entry was “inactive”.

`CCn1nc(C(=O)NNC(=O)C2CSC3(C)CCC(=O)N23)c2ccccc2c1=O` (centres undefined): the activity, negative = inhibition is 2.22% [at 12.7 µM]. As for `Cc1cccc(S(=O)(=O)N2CN(CC3CCCO3)c3nc4ccccc4nc32)c1` (centres undefined), the Potency was 50.1 µM (active). Turning to `CC(C)=C1SC(N2CCN(c3cccc(C)c3)CC2)=NC1=O`, the activity, negative = inhibition was 10.3% [at 12.7 µM].

As to `Cc1ccc(C)c(NC(=O)c2ccc3nccnc3c2)c1`, the Potency entry was “inactive”. For `Cc1ccc2nc(/C(C#N)=C\c3ccc(OC(=O)c4cccs4)cc3)[nH]c2c1`, the Potency result was “inactive”. `O=C(Nc1cccc(S(=O)(=O)N2CCCCC2)c1)c1ccc2c(c1)OCO2`: the Potency is 1 µM (active). On to `CCOC(=O)CNc1nc(Cl)nc(Nc2ccccc2)n1`, for which the Potency entry is “inactive”.

`COC(=O)c1cc(Cl)c(NC(=O)c2ccco2)cc1OC`: the Potency result is “inactive”.

For the molecule `CCC(C)(C)n1nnnc1C(c1ccccc1OC)N1CCSCC1` (centres undefined), the Potency entry was “inactive”. Regarding `Cc1cc(C)c(NC(=O)CS(=O)CC(=O)Nc2cccnc2)c(C)c1` (centres undefined), the Potency result is “inactive”. Still for that read-out and setting: the same measure for `OC(COc1ccc2ccccc2c1)CN1CCOCC1` (centres undefined): “inactive”. Turning to `O=C(NC1CCN(Cc2ccccc2)CC1)c1c(F)cccc1F`, the Potency entry is “inactive”. As for `COc1ccc(C(=O)N(CCN2CCOCC2)CC(=O)NC2CCCC2)cc1OC`, the Potency was 50.1 µM (active). On to `O=C(Cn1nc(C(F)(F)F)c2c1CCCC2)Nc1ccc(Cl)cc1`, for which the Potency result was “inactive”. `COC(=O)C(C)Sc1nc2c(c(=O)n(C)c(=O)n2C)n1Cc1cccc(C)c1` (centres undefined): the Potency was 20 µM (active). Regarding `Cc1cccc(NC(=O)Cn2cc(S(=O)(=O)Cc3ccccc3Cl)c3ccccc32)c1`, the Potency entry is “inactive”.

Regarding `O=C(CSc1nc2ccccc2[nH]1)N/N=C/C=C\c1ccccc1[N+](=O)[O-]`, the Potency entry was “inactive”. Consider `O=C(NCCCN1CCOCC1)c1cc(-c2ccccc2F)no1`, for which the Potency entry is “inactive”.

On to `Cc1cc(-c2cccs2)nc(-n2cccc2)n1`, for which the Potency entry was “inactive”.

Regarding `CC(OC(=O)c1ccc(-n2cnnn2)cc1)C(=O)NCc1ccccc1` (centres undefined), the Potency entry is “inactive”. Regarding `Cn1c(SCc2ccc(F)cc2)nnc1-c1ccncc1`, the activity, negative = inhibition is 6.09% [at 102 µM]. Consider `CC(C)Oc1ccc(S(=O)(=O)N2CCOCC2)cc1NC(=O)C1CSC2(C)CCC(=O)N12` (centres undefined), for which the Potency was 44.7 µM (active). `O=C(c1ccncc1)N1CCN(S(=O)(=O)c2cc(C(F)(F)F)cc(C(F)(F)F)c2)CC1`: the Potency entry is “inactive”. Turning to `COCCn1c(SC(C)C(=O)NC2CC2)nnc1-c1cccc(C)c1` (centres undefined), the Potency was 28.2 µM (active). Same read-out and setting: the same measure for `CCN(CCCNC(=O)CSc1cc(=O)n(C)c2cc(Cl)ccc12)c1cccc(C)c1`: 17.8 µM (active); for `Cc1ccc(S(=O)(=O)NCC(=O)OCC(=O)N2CCc3ccccc32)cc1`: “inactive”; for `COc1ccc(-n2cnc3cc(C(=O)NC4CCCC4)ccc32)cc1`: “inactive”.

In the case of `Cc1ccc(-c2cn3c(n2)sc2cc(C(=O)NCCCc4ccccc4)ccc23)cc1`, the Potency result was “inactive”. The same measure, in the same setting: as for `CNC(=S)NNC(=O)c1ccc(N(C)C)cc1`, the entry is “inactive”; as for `Fc1ccc(Nc2nnns2)cc1`, 10 µM (active).

As to `COCCNC(=O)c1ccc2nc(Cc3ccc(OC)c(OC)c3)oc2c1`, the Potency entry was “inactive”. `COc1ccc2cc(C(=O)NCC3CCCO3)[nH]c2c1` (centres undefined): the Potency entry is “inactive”. Take `COc1cc(OC)c(C(=O)Nc2ccc(N(C)C)cc2)cc1OC`: the Potency is 4.47 µM (active). Regarding `CCC(=O)N1CCc2cc(S(=O)(=O)NCCC(=O)Nc3cccc(C)c3C)ccc21`, the Potency result was “inactive”. Take `COc1ccc(CNc2nc(-c3ccccc3)nn2C(=O)c2ccccc2OC)cc1`: the Potency result is “inactive”. With `Cc1cccc(OCCSc2nc3ccc(NC(=O)COc4ccccc4C)cc3s2)c1`, the Potency entry was “inactive”.

Turning to `CCOC(=O)C1CCN(Cc2ccc(-c3ccccc3)cc2)CC1`, the Potency is 28.2 µM (active). In the case of `CC(C)C(NC(=O)c1c(F)cccc1F)C(=O)NCc1ccncc1` (centres undefined), the Potency entry is “inactive”.
